# Measured values reported in PubChem BioAssay AID624417 (National Center for Advancing Translational Sciences (NCATS), 2012).
# About 6,400 (1.6%) of roughly 410,000 compounds were called active. Not shown: some 20% with an inconclusive outcome. Calls follow the shape of the dose curve; as a rule, active = well fitted inhibition curve with a large enough effect; inconclusive = small, poorly fitted or top-dose-only effect; inactive = no such curve, though single readings can be large or run the other way. Shown is part of a subset that was picked to be rich in actives. Where a call stands in place of a potency, no number is given.
# Target: Glucagon-like peptide 1 receptor (Homo sapiens) (UniProt P43220)
# Experiment: qHTS of GLP-1 Receptor Inverse Agonists (Inhibition Mode); also: nearly all actives have a fitted effect of over 55% in size
# Details: HEK293 GLP-1R CRE-luciferase, luminescence, 24 h, GLP-1R form is constitutively active; series mostly up to 38.3 µM
# Summary of the method: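 HEK293 cells stably co-expressing a cAMP-responsive luciferase reporter and constitutively active GLP-1R were seeded, incubated 12 h, then exposed to compounds for 24 h at 37 C. Luminescence was read 12 min after detection reagent; inverse agonists lower signal.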
# Potency is read from the fitted curve at half-maximal effect.
# Chain of Glucagon-like peptide 1 receptor (Homo sapiens) (P43220 whole entry, looked up): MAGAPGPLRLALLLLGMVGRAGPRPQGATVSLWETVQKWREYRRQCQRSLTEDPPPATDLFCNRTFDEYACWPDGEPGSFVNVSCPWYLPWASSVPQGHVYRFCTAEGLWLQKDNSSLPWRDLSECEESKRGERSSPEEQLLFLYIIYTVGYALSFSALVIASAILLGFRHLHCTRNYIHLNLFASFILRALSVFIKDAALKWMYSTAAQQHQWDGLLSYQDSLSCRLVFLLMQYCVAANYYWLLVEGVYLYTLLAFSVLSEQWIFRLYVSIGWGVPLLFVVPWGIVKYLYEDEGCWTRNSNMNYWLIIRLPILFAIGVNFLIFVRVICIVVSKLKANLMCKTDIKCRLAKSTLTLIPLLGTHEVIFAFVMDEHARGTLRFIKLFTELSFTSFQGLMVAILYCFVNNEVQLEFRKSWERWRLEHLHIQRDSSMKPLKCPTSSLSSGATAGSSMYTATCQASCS
row,Compound,Potency
1,NS(=O)(=O)c1ccc(CNC(=O)c2cccc(S(=O)(=O)N3CCc4ccccc43)c2)cc1,inactive
2,CCOC(=O)c1c(NC(=S)SC)sc(C(=O)N2CCc3ccccc3C2)c1C,inactive
3,CN(Cc1ccc(C(F)(F)F)cc1)C(=O)[C@H]1O[C@@H](n2cnc3c(N)ncnc32)[C@H](O)[C@@H]1O,inactive
4,CCc1nc2c(OCc3ccc(F)c(F)c3)cccn2c1N(C)C(=O)c1ccco1,inactive
5,Cc1cccn2c(=O)c3cc(C(=O)NCCN4CCOCC4)c(=N)n(Cc4cccnc4)c3nc12,3.98 µM (active)
6,O=C(NCc1ccncc1)NC12CC3CC(CC(C3)C1)C2,inactive
7,CCN(CC)CCCNC(=O)c1c(O)c2cc(F)cc3c2n(c1=O)C(C)CC3 (configuration not stated),7.94 µM (active)
8,COc1ccc(CC(=O)Nc2nc(-c3ccc(F)c(F)c3)cs2)cc1OC,3.98 µM (active)
9,Cc1cc(Cl)ccc1OCC(=O)N(Cc1ccc(N(C)C)cc1)C1CCS(=O)(=O)C1 (configuration not stated),inactive
10,COc1ccc(CN(CC(=O)NC2CCCC2)C(=O)CCC(=O)Nc2cc(C)on2)cc1,inactive
11,COc1ccc(NS(=O)(=O)c2cc(NC(=O)/C=C/c3cc(OC)c(OC)c(OC)c3)ccc2N2CCCCC2)cc1,inactive
12,COc1cccc(NC(=O)CN(C)C(=O)/C=C/c2cn(-c3ccccc3)nc2-c2cccs2)c1,7.94 µM (active)
13,Cc1cc(C)n2c(NCc3ccccc3)c(CC(C)C)nc2n1,inactive
14,COC(=O)C[C@@H]1C=C[C@@H](NS(=O)(=O)c2cccc(OC)c2)[C@@H](CO)O1,inactive
15,CC1CCC2(CC1)N=C(c1ccccc1)C(=O)N2CC(=O)Nc1ccc(F)c(Cl)c1 (configuration not stated),10 µM (active)
16,O=C1OC(Oc2ccc(Br)cc2)(c2ccccc2)c2ccccc21 (configuration not stated),10 µM (active)
17,CCN(CC)CCNC(=O)c1ccc(NC(=O)c2c(F)cccc2Cl)cc1,inactive
18,Clc1nc(NC2CCCC2)nc(N2CCOCC2)n1,inactive
19,Cc1ccc(CNC(=O)CN2CCN(Cc3ccc(Cl)cc3)C2=O)cc1,7.94 µM (active)
20,CCCCn1c(CCCNC(=O)CC)nc2ccccc21,inactive
21,CC(C)CN1CCC1(C)C(=O)Nc1ccc(OC(F)F)cc1 (configuration not stated),inactive
22,CCN(CCN(C)C)C(=O)c1ccc2nc(C)c(N(C)C(=O)CCc3ccccc3)n2c1,inactive
23,Cc1ccc(S(=O)(=O)N(CC(=O)Nc2cccnc2)c2ccc(Br)cc2)cc1,11.2 µM (active)
24,CC(C)n1c(SCC(=O)Nc2ccccc2N2CCCCC2)nc2c1c(=O)n(C)c(=O)n2C,inactive
25,O=C(NCC(O)c1nc2ccccc2[nH]1)c1ccc(Br)cc1 (configuration not stated),inactive
26,CCOCCCNCc1cc(Br)ccc1OCC,inactive

row,Compound,Potency
1,C[C@@H]1CN([C@@H](C)CO)C(=O)CCCn2cc(nn2)CO[C@H]1CN(C)S(=O)(=O)c1ccc(-n2cccn2)cc1,inactive
2,Cc1ccc(S(=O)(=O)N(CCc2ccccc2)c2ccc3c(c2)C2CC3CCN2C(=O)OCc2ccccc2)cc1 (configuration not stated),inactive
3,Cc1nc(NC(=O)C23CCC(C)(C(=O)O2)C3(C)C)sc1C (configuration not stated),inactive
4,CC1CCN(Cc2nc(-c3ccc(Cl)cc3)no2)CC1,inactive
5,CCCCN1C(=O)C(CC(=O)NCc2cccs2)CC(C(=O)N2CCCCCC2)=C1C (configuration not stated),inactive
6,Cc1cc2c3ccccc3[nH]c(=O)n2n1,inactive
7,CCc1noc(C)c1C(=O)OCC(=O)c1ccc(NC(=O)CC(C)C)cc1,inactive
8,CCCCN1C(=O)C(CC(=O)NC(c2ccccc2)c2ccccc2)CC(C(=O)N2CCOCC2)=C1C (configuration not stated),inactive
9,CCOC(=O)N/N=C/c1cn(Cc2ccccc2Cl)c2ccccc12,7.94 µM (active)
10,O=S(=O)(CCc1nc2ccccc2o1)c1ccc(Cl)cc1,inactive
11,COc1ccc(Cl)cc1NC(=O)CN(C)C(=O)c1ccc2n[nH]nc2c1,inactive
12,CCCCCCSc1ccc([C@@H]2[C@@H]3C(=O)N(CC)C(=O)[C@@H]3[C@]3(C(=O)OC)CCCCN23)cc1OC,11.2 µM (active)
13,CCOC(=O)N(C)c1c(CC)nc2c(OCc3ccccc3C(=O)OC)cccn12,inactive
14,O=C(C[C@H]1CC[C@@H](NC(=O)c2ccncc2)[C@@H](CO)O1)NCC1CC1,inactive
15,OC[C@@H]1CN(Cc2ccc(F)cc2)C[C@H](n2cnc3c(NC4CCCC4)ncnc32)O1,inactive
16,O=C1c2ccccc2S(=O)(=O)N1Cc1c(F)cccc1Cl,inactive
17,COc1cc(/C=C2/C(=O)NN(c3cccc(Cl)c3)C2=O)cc(Br)c1O,5.01 µM (active)
18,CC(C)(C)OC(=O)N[C@H](C(=O)OC(C)(C)C)c1ccc(Br)cc1,10 µM (active)
19,CN(C(=O)COC(=O)CNC(=O)C12CC3CC(CC(C3)C1)C2)c1ccccc1,inactive
20,Cc1cc(NC(=O)c2ccc(F)cc2)ccc1NC(=O)c1ccco1,inactive
21,COc1cc(C=C(OC(C)=O)c2ccc3c(c2)OCO3)cc(OC)c1OC,inactive
22,Cc1cc(Cl)ccc1OCCCC(=O)NCc1ccccn1,inactive
23,NCCCCC(C(=O)O)N(C(=O)OCc1ccccc1)C(=O)OCc1ccccc1 (configuration not stated),inactive
24,O=C(Cc1ccc(-c2ccccc2)cc1)NC(c1ccccc1)c1ccccc1,inactive
25,Cc1cccc(NC(=S)NCCc2ccc(Cl)cc2)c1C,5.62 µM (active)
26,C=CCOC(=O)N1CCC2CC1c1cc(-c3ccc(OC)cc3)ccc12 (configuration not stated),10 µM (active)

row,Compound,Potency
1,Cc1cc(Cl)ccc1NNC(=O)c1snnc1C,2 µM (active)
2,Cc1cc(Br)cn2c(Cc3ccsc3)c(-c3ccc(C#N)cc3)nc12,inactive
3,CCc1nc2ccc(C(=O)N3CCC(O)(Cc4ccccc4)CC3)cn2c1N(C)C(=O)Cc1ccccc1,inactive
4,COc1ccc(C(=O)N2CCCCC2c2cc(C(=O)Nc3ccccc3)no2)cc1 (configuration not stated),10 µM (active)
5,CSc1nsc(SC)c1NC(=O)OC1CCCCC1,7.08 µM (active)
6,O=C(Nc1cccc2ccccc12)N1CCN(Cc2ccc3c(c2)OCO3)CC1,inactive
7,Cc1ccc(C)c(NS(=O)(=O)c2ccc(OCC(=O)NCc3cccnc3)cc2)c1,inactive
8,Cc1cccc(C)c1NC(=O)CNC(=O)c1ccc(N2CCOCC2)c([N+](=O)[O-])c1,inactive
9,O=C(COc1ccc(Br)cc1)OCC(=O)c1ccc[nH]1,inactive
10,C[C@H]1Cn2cnc(C(=O)N[C@H](C)c3ccccc3)c2C(=O)N1,inactive
11,O=C1C(Sc2cccc(F)c2)=C[C@@]2(O)CC[C@@H](O)[C@]1(Sc1cccc(F)c1)[C@H]2O,inactive
12,Cc1ccc(F)c(S(=O)(=O)NC(=O)C2(C)CCN2C(=O)c2ccco2)c1 (configuration not stated),inactive
13,O=C(C[C@H]1C[C@H]2c3cc(NS(=O)(=O)c4ccc(F)cc4)ccc3O[C@H]2[C@H](CO)O1)NCc1cc(F)ccc1F,inactive
14,Cc1sc2ncnc(N3CCC(C(=O)Nc4nc5ccc(Cl)cc5s4)CC3)c2c1C,inactive
15,COn1c(-c2ccc(Cl)cc2Cl)nc2ncccc21,inactive
16,O=S(=O)(c1ccccc1)N1CCc2ccccc21,inactive
17,CC(NC(=O)CN1CCN(Cc2ccc(Cl)cc2)C1=O)c1ccc2c(c1)OCCO2 (configuration not stated),inactive
18,C[C@H](CO)N1C[C@H](C)[C@@H](CN(C)Cc2ccc3c(c2)OCO3)OCc2cnnn2CCCC1=O,inactive
19,CC1(C)OC(=O)C2=C(C[C@@H](C3CC3)O[C@H]2c2ccc(Cl)cc2)O1,inactive
20,CC(=O)Nc1ccc(C=CC(=O)c2ccc([N+](=O)[O-])cc2)cc1,inactive
21,CCCC(=O)N1CCC1(C)C(=O)NCc1ccc(C(C)C)cc1 (configuration not stated),inactive
22,COc1ccc(NC(=O)CCCNC(=O)Cn2cnc3sc4c(c3c2=O)CCCC4)cc1OC,inactive
23,COc1cc(Nc2nc(-c3ccc(OC)c(OC)c3)nc3ccccc23)cc(OC)c1,11.2 µM (active)
24,CCCCn1c(CN2CCN(CCO)CC2)nc2ccccc21,inactive
25,C[C@H]1Cn2cnc(C(=O)N[C@@H](Cc3c[nH]c4ccccc34)C(=O)OC(C)(C)C)c2C(=O)N1,inactive
26,Cc1c(C(=O)NCC2CC2)sc(=O)n1Cc1cccc(F)c1,inactive

row,Compound,Potency
1,Cc1ccc(-n2cc3ccc([N+](=O)[O-])cc3n2)cc1,inactive
2,C[C@H]1CN([C@@H](C)CO)C(=O)c2cc(C3=CCCCC3)cnc2O[C@@H]1CN(C)C(=O)Cc1ccccc1,inactive
3,Cc1cc(Nc2ccc(C)c(C)c2)n2ncnc2n1,inactive
4,CCOC(=O)N1CCN(C(=O)c2ccc(S(=O)(=O)Nc3cccc(C(F)(F)F)c3)cc2)CC1,inactive
5,Cc1cc(Br)cn2c(Cc3ccccc3C(F)(F)F)c(-c3ccc(Cl)cc3)nc12,inactive
6,O=C(OCCOc1ccccc1Cl)c1cc(S(=O)(=O)N2CCCCC2)ccc1N1CCOCC1,4.47 µM (active)
7,COc1ccc(C/C(N)=N/OC(=O)c2ccco2)cc1OC,inactive
8,CCOc1ccccc1C1CC(c2ccccc2)Nc2nc(N)nn21 (configuration not stated),inactive
9,O=[N+]([O-])c1ccc(CN2CC(N3CC=CC3)CS2(=O)=O)cc1 (configuration not stated),inactive
10,O=C(NCCN1CCOCC1)c1ccc2c(c1)N(Cc1cccc(Cl)c1)C(=O)c1ccccc1S2(=O)=O,inactive
11,CC(C)Oc1c(Br)cc(Br)cc1/C=N/NC(N)=S,2.51 µM (active)
12,Cc1[nH]c2ccccc2c1C(=O)C(C)Sc1nnc(C2CC2)o1 (configuration not stated),inactive
13,O=C(CN1CCN(Cc2ccc(Cl)cc2)C1=O)NCc1ccc(F)cc1,inactive
14,CCCC(=O)N1CCC1(C)C(=O)NS(=O)(=O)c1ccc(Cl)cc1 (configuration not stated),inactive
15,NNC(=O)c1ccc(Cl)cc1Cl,inactive
16,Cc1ccc(S(=O)(=O)N2C[C@H]3C(=O)C[C@@H](c4cccc5ccccc45)N(S(=O)(=O)c4ccc(C)cc4)[C@H]3C[C@H]2c2ccc(Cl)cc2)cc1,inactive
17,COc1cc(C=O)c(Br)cc1OCC(=O)NCc1ccccc1,inactive
18,COc1ccc(S(=O)(=O)N2CCC(C(=O)NCCC(=O)Nc3ccccc3OC)CC2)cc1,inactive
19,CCN(CC(=O)Nc1cc(Cl)ccc1C)C(=O)Cn1c(=O)cnc2ccccc21,inactive
20,CSc1ncnc2c1ncn2CCCNCc1ccco1,inactive
21,O=S(=O)(c1cccc(C(F)(F)F)c1)N1c2ccccc2-n2cccc2C1c1cccnc1 (configuration not stated),10 µM (active)
22,CC1CN(c2nc(Nc3ccccc3)nc(N)c2[N+](=O)[O-])CC(C)O1 (configuration not stated),inactive
23,CC1(C(=O)NS(=O)(=O)Cc2cccc(Cl)c2)CCN1C(=O)Cc1ccc(Cl)cc1Cl (configuration not stated),inactive
24,Cc1ccc([C@H]2C[C@H](O)[C@@H](n3cc(COC(=O)c4ccccc4)nn3)CN2CC2CCCCC2)cc1,inactive
